# In the supplement of paper PMC6555819:
# Key:
# Assay in all cases: PBM binding z-score (relative to random genomic background probes); higher = stronger binding; sequences stand for … in GC…GCGATTGACAGCGTAGAATGAAGG
# [1] = system: FXR:RXRa (NR concentration 270 nM, RXRa partner concentration 90 nM)
# In short: (§1)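 Ligand-free nuclear receptor dimers were applied to custom Agilent 4×180K protein-binding microarrays whose double-stranded probes carried direct-repeat seeds, single-nucleotide variants, half-site ablations and random human genomic background sequences in 34-nt variable regions. Incubation lasted 1 h. Binding z-scores were computed against the random background probes from regression-normalized fluorescence.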
# [2] = system: LXRa:RXRa (NR concentration 270 nM, RXRa partner concentration 90 nM)
# In short: as §1
# [3] = system: LXRa homodimer (NR concentration 270 nM)
# In short: as §1
# [4] = system: LXRb:RXRa (NR concentration 270 nM, RXRa partner concentration 90 nM)
# In short: as §1
# [5] = system: LXRb homodimer (NR concentration 270 nM)
# In short: as §1
# [6] = system: PPARa:RXRa (NR concentration 270 nM, RXRa partner concentration 90 nM)
# In short: as §1
# [7] = system: PPARg:RXRa (NR concentration 180 nM, RXRa partner concentration 90 nM)
# In short: as §1
# [8] = system: PPARg:RXRa 270nM:90nM, anti-RXR (NR concentration 270 nM, RXRa partner concentration 90 nM)
# In short: as §1
# [9] = system: PPARg:RXRa 30nM:10nM, anti-RXR (NR concentration 30 nM, RXRa partner concentration 10 nM)
# In short: as §1
# [10] = system: PPARg:RXRa 90nM:30nM, anti-RXR (NR concentration 90 nM, RXRa partner concentration 30 nM)
# In short: as §1
Sequence,PBM binding z-score [1],PBM binding z-score [2],PBM binding z-score [3],PBM binding z-score [4],PBM binding z-score [5],PBM binding z-score [6],PBM binding z-score [7],PBM binding z-score [8],PBM binding z-score [9],PBM binding z-score [10]
TCGAGTAGGTTAGGGCCATTCAGAATGGCGTCGA,0.218,-0.0329,-0.658,-0.207,-1.05,0.58,0.0561,0.722,0.497,0.65
ATCTCTAGGTAACAAGTTCAGTTAAAGAGAGGAC,0.755,0.963,0.655,0.642,0.936,1.62,1.48,2.05,0.996,1.57
ATCTCTAGGTAAAAGTTGAGTGAATCCCGAGGAT,0.0929,0.162,0.126,-0.0605,0.531,2.84,4.94,6.21,5.21,6.22
TGAATGTGGTTAAAGATCAGGGAACGTGGCGTCG,-0.133,-0.264,0.0303,-0.186,0.696,0.692,1.33,2.69,1.45,2.47
CCTACTGGGCCAAAGGTCATCGATTCCAATGCTC,4.44,5.28,3.59,4.41,0.378,6.8,11.5,10.6,10.6,11.5
TTACCAAGGTGAGCTGAGGTCGTTGAGCCAACTC,1.91,1.27,-0.402,0.809,-1.19,1.84,-0.225,0.876,-0.207,0.236
CCAGACAGGTGAAAGGTAACTCAGTCTGGTACGC,0.692,0.861,-0.121,1.01,-0.274,3.53,6.06,5.9,4.26,6.73
ACTAGCAGGCCAAGGGTCACTGAAGATTAGTCCG,3.07,2.89,0.0691,2.66,-0.585,4.73,8.44,7.62,6.5,8.43
GCTAGTTGGTCAGTAAAAGGTCAAACACCGGTCG,3.88,5.14,6.12,4.91,1.54,4.71,2.68,4.45,2.84,4.37
TCTAGATGGTCAAAGGTCACACACTCGAAATGCG,6.69,5.75,4.06,5.58,1.37,6.38,10.2,8.58,8.53,9.72
TCTTGTAGATCAAGCAGGTTAAGAGAGCCTGAGT,0.126,0.03,-0.729,0.145,-0.665,0.53,-0.372,0.87,2.06,1.55
ATAACAAGGTGATCGTGAGGTCGTTGATACTAAC,1.71,1.19,0.521,1.1,0.521,1.89,0.967,0.692,0.235,0.705
TTATATAGGTAATACAGGTGAAAGTCGGCATCTA,0.622,1.12,0.509,0.772,0.539,2.7,3.5,3.07,2.07,2.5
AGTCAAAGTTCACTAGGTAACTTAAGATTCAGCT,5.3,5.02,3.26,3.15,1.21,4.91,6.82,6.55,3.6,5.72
TAGCCTAGGTCATGCGGGCTAGTATAGTGTCGGC,3.65,2.96,0.103,1.54,-0.594,3.43,2.07,2.14,0.00724,0.957
CGTCCAAGGTCAGTGCTAGGTCAGTGAAAGCATT,4.03,3.44,0.709,2.75,-0.278,3.28,1.44,2.57,0.1,1.31
AATACAGGGTCAGCGTAGGCCAGAGTACGCACAG,5.67,4.35,0.74,2.92,0.652,4.74,4.5,3.96,0.97,2.52
TCAGACAGGTGAACGTAACTCAGGTACGCAGTCG,0.443,0.558,-0.111,0.538,-0.313,1.43,1.05,2.06,3.66,2.83
GCATATAGGTAATAAAAGGTGAAAGTCCGATTGT,1.12,4.97,0.418,1.97,-0.165,2.47,1.65,2.12,0.664,1.72
AGAATGAGGTTATTAAGACCAGGGAATTGCGGTC,1.7,1.52,-0.287,1.09,-0.232,2.8,1.57,1.93,0.533,1.05
CGTCCAAGGTCAGCAGATCAGTGAAAGCGACGTG,5.09,3.1,-0.179,2.21,-0.172,3.95,2.5,2.9,0.511,1.51
TCTCGCAGGACACGAAAGGTCAGAGCTCGACATC,2.57,3.8,2.98,3.17,0.477,3.71,1.25,2.76,2.41,2.44
ATCTCCAGGTAACAAGTTCAGTGAAAGAGAGGAC,1.08,1.37,0.906,0.805,1.22,0.983,0.944,1.21,0.66,0.891
CCTACTGGGCCATCCGGTCATTGATATCAACGTT,0.445,0.184,1.03,0.144,0.244,1.37,1.4,2.5,0.753,1.81
